S2 tox: viability counter-screen for ATXN expression inhibitors; 400,000 compounds, 0.49% hits; Potency, µM (highest dose often 56.7 µM), actives largely listed as cytotoxic; AID 651635; S2 cells (HEK-293 line with an ATXN2-luciferase reporter) viability, CellTiter-Fluor protease fluorescence, 24 h; also: potency is read from the fitted curve at half-maximal effect; nearly all actives have a fitted effect of over 40% in size
IL-1B inflam inh: inhibitors of inflammasome signaling (IL-1 beta secretion); THP-1 LPS/ATP IL-1B secretion, AlphaLISA, 16 h; stronger effect = lower value; activity change, % at 57.5 µM; 360,000 compounds, 4.7% hits; AID 743279; in the data active = activity change below about -50%; inconclusive = mostly about -30% to -49%; also: % is scaled to controls: 0 for no effect and ±100 for the full control effect
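THP-1 cells pretreated 1 hr with compounds (up to 57.5 uM final), then stimulated with LPS (250 ng/mL final) plus ATP (1.25 mM final); secreted IL-1B measured by AlphaLISA after 16 hr, decreased signal indicating inhibition.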
TGFb inhibitor: blocks TGF-b signaling; HepG2 CAGA-GFP TGF-b/SMAD3 reporter, GFP fluorescence, 18 h; TGF-beta stimulated, 500 pg/mL final; Potency, µM (highest dose often 46.1 µM), without a hit: at the top dose activity, negative = inhibition, most hits filed as inhibitors; 410,000 compounds, 1.2% hits; AID 588855; also: potency is read from the fitted curve at half-maximal effect; % is scaled to controls: 0 for no effect and ±100 for the full control effect; nearly all actives have a fitted effect of over 65% in size
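HEPG2 CAGA-GFP, 1000 cells/well; 2 h settle, 37 C; cpd via pin tool; TGF-b 500 pg/mL final; 18 h, 37 C; GFP imaging ex488/em500-530; %Activity normalised to -TGF-b and +DMSO controls; CRC fit, curve class.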
ATXN2 expr inh: inhibitors of ATXN2 expression; 360,000 compounds, 0.72% hits; Potency, µM (doses to about 57 µM), for the others: at the highest dose activity change, negative = inhibition, actives largely listed as inhibitors; HEK-293 ATXN2-luciferase reporter, luminescence, 24 h; also: potency is read from the fitted curve at half-maximal effect; % is scaled to controls: 0 for no effect and ±100 for the full control effect; nearly all actives have a fitted effect of over 55% in size
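qHTS (up to 57 uM final) was run with 24 h compound exposure of reporter cells at 37 °C. Each well was multiplexed: SteadyGlo luminescence measured ATXN2-luciferase expression after a fluorogenic Gly-Phe-AFC viability readout (25 uM final).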
HepG2 tox-1: counter-screen for TGF-b inhibitors: cytotoxicity in HepG2 cells. HepG2 CAGA-GFP viability, ATP luminescence, 18 h. Potency, µM (series often up to 46.1 µM), without a hit: at the top dose activity change, negative = cytotoxicity, hits mostly cytotoxic. 410,000 compounds, 0.76% hits; also: potency is read from the fitted curve at half-maximal effect
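HepG2 CAGA-GFP cells (1000/well, DMEM with 1% FBS) received compound, then TGF-beta at 500 pg/mL final, and were incubated 18 hours at 37 degrees C. Viability was read by CellTiter-Glo luminescence. Media-only wells were set as complete cell-killing and DMSO as no toxicity.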
TGFb CAGA inh: confirmation of TGF-b signaling inhibitors in HepG2 reporter cells | Potency, µM (highest dose often 46.1 µM), for the others: at the top dose activity, negative = inhibition, actives largely listed as inhibitors | shares compounds with TGFb inhibitor | HepG2 CAGA-GFP TGF-b reporter, GFP fluorescence, 18 h; cells stimulated with TGF-beta, 500 pg/mL | 1,600 compounds, 63% hits; also: potency is read from the fitted curve at half-maximal effect; % is scaled to controls: 0 for no effect and ±100 for the full control effect; nearly all actives have a fitted effect of over 65% in size
HepG2 tox-2: HepG2 cytotoxicity, TGF-b inhibitor counterscreen; shares compounds with TGFb inhibitor; 1,600 compounds, 27% hits; HepG2 CAGA-GFP viability, ATP luminescence, 18 h; cells stimulated with TGF-beta, 500 pg/mL; Potency, µM (series often up to 46.1 µM), without a hit: top-dose activity, negative = cytotoxicity, hits mostly inhibitors; also: potency is read from the fitted curve at half-maximal effect; % is scaled to controls: 0 for no effect and ±100 for the full control effect; nearly all actives have a fitted effect of over 70% in size
CCL64 TGFb inh: blocks TGF-b signaling in CCL64 reporter cells. shares compounds with TGFb inhibitor. CCL64 CAGA-GFP reporter, TGF-b stimulated, GFP fluorescence, 18 h. Potency, µM (series often up to 46.1 µM), without a hit: top-dose activity, negative = inhibition, most hits filed as inhibitors. 1,600 compounds, 41% hits; also: potency is read from the fitted curve at half-maximal effect; nearly all actives have a fitted effect of over 65% in size
COP TGFb inh: blocks TGF-b signaling in HepG2 COP reporter. AID 720537. HepG2 COP-GFP TGF-b reporter, GFP fluorescence, 18 h; cells stimulated by added recombinant TGF-beta. Potency, µM (highest dose often 46.1 µM), for inactives: at the highest dose activity, negative = inhibition, usual class: inhibitors. shares compounds with TGFb inhibitor. 1,600 compounds, 3% hits; also: potency is read from the fitted curve at half-maximal effect; nearly all actives have a fitted effect of over 70% in size
The depositor's hits bear a star; i = inactive; ? = inconclusive; / = no result given. An excerpt weighted towards active compounds, which were near 5.7% of everything screened. Unless noted, calls follow the shape of the dose curve; as a rule, active = well fitted curve in the direction sought with a large enough effect; inconclusive = small, poorly fitted or top-dose-only effect, or another doubt; inactive = no such curve, though single readings can be large; an effect the other way counts as inactive or inconclusive.

SMILES	S2 tox	IL-1B inflam inh	TGFb inhibitor	ATXN2 expr inh	HepG2 tox-1	TGFb CAGA inh	HepG2 tox-2	CCL64 TGFb inh	COP TGFb inh
C[C@@H]1CN([C@@H](C)CO)C(=O)CCCn2nncc2CO[C@H]1CN(C)C(=O)Nc1ccc(N2CCCCC2)cc1	i	4.5	-3.3%	-0.6%	-18.4%	/	/	/	/
CCN1C[C@@]2(COC)[C@H]3[C@@H](OC)[C@H]4C1[C@@]3([C@H](OC)C[C@@H]2O)[C@H]1C[C@@]2(O)[C@@H](OC(=O)c3ccccc3)[C@@H]1[C@@]4(OC(C)=O)[C@H](O)[C@@H]2OC	i	/	/	/	/	/	/	/	/
Cc1ccc(S(=O)(=O)N2CCC(=O)N(CCOC(=O)Nc3cccc(Cl)c3)CC2)cc1	i	-12.1	?	9.7%	-14.4%	/	/	/	/
C[C@]12C[C@H]3S[C@H]3C[C@@H]1CC[C@@H]1[C@@H]2CC[C@]2(C)[C@@H](O)CC[C@@H]12	i	/	/	/	/	/	/	/	/
NC(=S)c1cn(C2OC(CO)C(O)C2O)c2ncnc(N)c12 (configuration not stated)	?	-100.1*	0.316µM*	/	-37.0%	0.259µM*	0.164µM*	0.461µM*	43.7%
CC1OC(OC2CC(O)C3(CO)C4C(O)CC5(C)C(C6=CC(=O)OC6)CCC5(O)C4CCC3(O)C2)C(O)C(O)C1O (configuration not stated)	?	-91.5*	1.12µM*	0.006µM*	-54.3%	3.66µM*	0.291µM*	0.206µM*	36.8%
COc1ccc(CC2NCCc3cc(OC)c(OC)cc32)cc1OC (configuration not stated)	/	/	/	-10.1%	/	/	/	/	/
Nc1ncnc2c1ccn2[C@@H]1O[C@H](CO)[C@@H](O)[C@H]1O	3.16µM*	-110.2*	0.447µM*	1.12µM*	1µM*	0.581µM*	0.92µM*	0.82µM*	45.1%
Cc1ccc(-c2cc(-c3ccccc3)cc(-c3ccccc3)[n+]2-c2ccccc2C(=O)O)cc1	?	-1.9	?	?	-40.4%	/	/	/	/
CC[C@H]1CN2CCc3cc(OC)c(OC)cc3C2C[C@@H]1C[C@H]1NCCc2cc(OC)c(OC)cc21 (some centres not stated)	?	-107.6*	-108.9%	-76.4%	-19.7%	0.0517µM*	2.91µM*	0.0731µM*	35.5%
Oc1ccccc1-[n+]1c(-c2ccccc2)cc(-c2ccccc2)c(O)c1-c1ccccc1	i	3.9	11.2µM*	-3.8%	-26.3%	?	?	23.1µM*	-4.2%
C[C@H]1COC(=O)[C@@H](Cc2ccc(F)cc2)CC/C=C/C[C@H](CC(=O)N(CCO)Cc2ccccc2)C(=O)N1	i	-28.4	0.0%	-15.2%	-7.5%	/	/	/	/
COc1cc(/C=C/c2nc3ccccc3c(=O)n2-c2ccc(Br)c(C)c2)ccc1O	/	/	?	/	-37.6%	/	/	/	/

Screening results: PubChem BioAssay, National Center for Advancing Translational Sciences (NCATS)
